# Test results published in ChEMBL document CHEMBL4513216, “Probing the Open Global Health Chemical Diversity Library for Multistage-Active Starting Points for Next-Generation Antimalarials” (ACS Infect Dis, 2020).
# Out of some 69,000 compounds screened, about 8,600 (12%) showed an effect of 50% or more. Many of the other results were omitted from the sample, so strong results are more common in it than they were.
# Tested on: Plasmodium berghei
# Experiment: Screen against P. berghei liver stage (PbLuc), transformed with Luciferase, at 10uM
# Assay type: functional, HepG2
# Conditions: tested at 10 uM
row,Compound,INHIBITION
1,CN(CC(C)(C)C)c1ccc(C(=O)NCCCc2ccccn2)cn1,-20.6%
2,CCOc1ccc(C(=O)NCc2ccnc(N3CCN(C)CC3)c2)cn1,14%
3,CN(Cc1cc[nH]n1)C(=O)c1cn(Cc2ccccc2Cl)nn1,39.4%
4,Cn1ncc2c(NCC3CCS(=O)(=O)C3)nc(C3CCCC3)nc21 (stereo unspecified),15.1%
5,Cc1nn(C)c2nc(N(Cc3ccncc3)CC3CCCO3)sc12 (stereo unspecified),-24%
6,O=c1c(-c2ccnc(N3CCCC[C@@H]3CO)n2)cnc2sccn12,35.2%
7,CSC(C)C(=O)NCCC(=O)N1CCN(c2ccccn2)CC1 (stereo unspecified),39.2%
8,Cc1ccc(C2CCCCCN2CCNS(C)(=O)=O)o1 (stereo unspecified),39.4%
9,O=C(c1ccc[nH]1)N1CCc2nnc(Cn3cccc3)n2CC1,-6.25%
10,C=C(C)CN1CCN(Cc2cnc(-c3ccc(OC)cc3)nc2)CC1,44.8%
11,Cc1cc(C)n(CC2CCCN2C(=O)c2cccc3c2OCO3)n1 (stereo unspecified),25.15%
12,CC(C1CCN(Cc2ccc(N(C)C)nc2)CC1)N1CCOCC1 (stereo unspecified),36.2%
13,N#Cc1cccc(CN2Cc3nccn3CC(CN3CCCC3)C2)c1 (stereo unspecified),-13%
14,c1cnn(C2CN(Cc3nc(-c4ccsc4)no3)C2)c1,17%
15,CN(C)C(=O)C1CN(Cc2ccsc2)Cc2ccnn2C1 (stereo unspecified),52.6%
16,COc1ccc(CNC(C)c2cccc(Cl)c2)c(OC)c1OC (stereo unspecified),44.3%
17,Cc1ccccc1OCCN1CCn2c(C)nnc2C1,27.6%
18,Cc1nc(Nc2ccccn2)cc(N2CCN(S(C)(=O)=O)CC2)n1,53.2%
19,Cc1ncc(CN2CCN(C(=O)N(C)C)[C@@H]3CS(=O)(=O)C[C@@H]32)cn1,31.6%
20,CN1CCN(Cc2ccncc2)C(=O)C12CCN(c1nccs1)CC2,58.5%
21,COc1cccc(-c2ccnc(C3CCNCC3)c2)c1,-23.8%
22,Cc1noc(C)c1CN1CC[C@H]2OCC[C@@]2(C(=O)N2CCOCC2)C1,47.4%

row,Compound,INHIBITION
1,O=C(NC1CCCN(c2ccccc2Cl)C1)c1nc(=O)[nH][nH]1 (stereo unspecified),-6.05%
2,Cc1ccc2c(c1)C1(CCNCC1)CC2NC(C)C (stereo unspecified),-22.7%
3,CCc1ncc(C(=O)N2CC[C@H]3CC[C@@H](C2)N3C)cn1,61.4%
4,CC(C)(O)CCc1cccc(C(=O)N2CCC[C@H]2C(N)=O)c1,40.2%
5,CC(Nc1ncnc2c1CCNCC2)c1nc2c(s1)CCCC2 (stereo unspecified),1.98%
6,COc1ccc(CN(C)[C@@H]2COC[C@H]2c2ccc(F)cc2)cc1,34.3%
7,O=C(CSc1ccncc1)NC1CC(=O)N(CCc2ccccc2)C1 (stereo unspecified),-15.9%
8,COc1ccc(CNC(=O)NC(C)(C(=O)O)c2ccco2)cc1F (stereo unspecified),53.9%
9,COCC(NC(=O)c1ccoc1C)c1cccc(C(F)(F)F)c1 (stereo unspecified),17.8%
10,Cc1cc(C)c2c(NCC3(O)CCCCC3)ncnc2n1,36.6%
11,CC(C)OCCCNC(=O)CN1C=Nc2ccccc2S1(=O)=O,12.7%
12,O=C(C1=CCCC1)N1C[C@@H]2COC[C@]2(COc2ncccc2F)C1,16.8%
13,Cc1ccc(C(=O)N(CC2CCCO2)c2ccncc2)o1 (stereo unspecified),24.1%
14,O=C(c1ccnnc1)N1C[C@H](OCc2ccccn2)[C@H]2COC[C@H]21,5.67%
15,CCOc1cc(C=Cc2ncc(C(=O)NC)s2)ccc1OC,72.2%
16,CS(=O)(=O)c1ccc(C(=O)N2CCCC(n3ccnc3)C2)cc1 (stereo unspecified),-9.76%
17,COc1ccccc1OC1(C(=O)O)CCN(c2nccnc2OC)CC1,3.03%
18,CCC(c1nc(C(C)C)nn1-c1ccccn1)n1cccn1 (stereo unspecified),38.8%
19,NC(=O)c1csc(C(=O)N2CCCC(n3cccn3)C2)c1 (stereo unspecified),23.4%
20,Cc1nn(-c2ccccn2)c2c1C(c1cnn(C)c1)SCC(=O)N2 (stereo unspecified),41.5%
21,CC(C)OCCN1CCC(Nc2nccnc2C#N)CC1,33.1%
22,Cn1cc(CN2CCCC(n3c(=O)oc4ccccc43)C2)cn1 (stereo unspecified),2.14%

row,Compound,INHIBITION
1,Cc1cc(C2CCN(C(=O)c3cnn(C)c3)CC2)ccn1,-4.51%
2,CN1CCN(C2COC3(CCN(Cc4ccsc4)CC3)C2)CC1 (stereo unspecified),54.4%
3,O=C(NCCc1ccn(-c2ccccc2)n1)N1CCC1,26.9%
4,CCc1nc(C2CCCN2CCCc2nc3ccccc3o2)no1 (stereo unspecified),62.6%
5,CS(=O)(=O)NC1CCCN(C(=O)Nc2ccccc2Cn2cccn2)C1 (stereo unspecified),20.9%
6,COC(=O)CCC(=O)N1CCc2[nH]nc(-c3ccc(F)c(F)c3)c2C1,15.9%
7,CSCCCN(CCN1CCOCC1)Cc1ccco1,45.8%
8,COc1ccc(S(=O)(=O)NCc2cccnc2N(C)C)cc1,21.5%
9,CC(=O)N1[C@H](Cn2cncn2)C[C@@H]2CN(Cc3ccncc3)CC[C@@H]21,55.9%
10,FC(F)(F)c1cccc(CN2CCOC[C@H](Oc3cccnc3)C2)c1,63.8%
11,CC(C)Oc1ncccc1CNC(=O)c1cc(C2CC2)on1,11.9%
12,Cc1ccnc(C2CCN(C(=O)c3cnn(C)c3)CC2)n1,50.3%
13,O=C(C1CCC1)N1CCN(C(=O)c2cnccn2)[C@H]2CS(=O)(=O)C[C@H]21,23.5%
14,Cc1cccc(CN2C(=O)CCC23CCN(C(=O)c2ccco2)CC3)n1,-24.5%
15,Cc1nc(C2CCCN2C(=O)COCc2ccccc2)no1 (stereo unspecified),7.27%
16,CCOc1ccc(NC(C)=O)cc1S(=O)(=O)Nc1cc(C)on1,54.2%
17,CC(NCc1ccccc1Br)c1ccc2[nH]c(=O)[nH]c2c1 (stereo unspecified),51.6%
18,Cc1cccc(CN2CC[C@@H]3[C@@H]2CCN3C(=O)Cc2cccs2)n1,42.1%
19,c1cnc(NCc2nnn3c2CN(Cc2ccco2)CCC3)nc1,-11.6%
20,Cc1cc(C)n(CC(C)Nc2ncnc3c2CCNC3)n1 (stereo unspecified),29.4%
21,CCc1cc2c(N3CCCC(c4ccn[nH]4)C3)ncnc2s1 (stereo unspecified),-1.76%
22,Cc1cc(C(=O)N2CCCN(Cc3nccn3C)CC2)no1,22.3%

row,Compound,INHIBITION
1,COCCN1CCN(Cc2nc(-c3ccoc3)no2)CC1,31.1%
2,Cc1ccc(NC2CCN(C(=O)CCc3ccsc3)CC2)nn1,-59.4%
3,Cc1cc(N2CCN(C(=O)c3cnn(C(C)C)c3)CC2)cc(C)n1,3%
4,Cn1cc(Cl)c(C(=O)N2CCc3nc4sccc4c(=O)n3CC2)n1,-9.32%
5,Cc1cc(C)n(C2CN(CC(=O)NC(C3CC3)C3CC3)C2)n1,17.4%
6,Cc1cc(-c2ccc(=O)n(C3CCN(C(=O)C4CCC4)CC3)n2)c(C)o1,-30.9%
7,Cc1nn(-c2ccccc2)c2c1c(C(F)F)cc(=O)n2CC(=O)O,36.35%
8,CCOc1cc(C)nc(N2CCN(C(=O)c3cc[nH]n3)CC2)n1,40%
9,COC(=O)c1cccn1C1CCN(Cc2ccccc2)CC1,56.1%
10,Cc1noc(C)c1CN(C)Cn1c(=O)n(C)c2ccccc21,28.2%
11,CC(C)(C)CN(CCC#N)C(=O)Nc1cccc(N2CCNC2=O)c1,-45.2%
12,N#CCCN(CC1CCCO1)C(=O)c1ccc2nonc2c1 (stereo unspecified),2.59%
13,Cc1ccn(-c2ccccc2NCc2cccnc2C)n1,-11.8%
14,Cc1cnnn1Cc1ncn2c1CN(Cc1cccs1)CCC2,15.9%
15,Cc1nc(Nc2nnc(C)s2)cc(C2CCCN2C)n1 (stereo unspecified),21.6%
16,COC(=O)c1cccc(S(=O)(=O)NCc2cccnc2N(C)C)c1,13.3%
17,CC(C)CCN1C[C@@H]2C[C@H](C(=O)N3CCCC3)[C@H](C1)O2,10.6%
18,CC1CCN(C)c2ccccc2N1C(=O)c1ccc(=O)n(C)c1 (stereo unspecified),-3.12%
19,O=C1CCC(c2ccccc2)=NN1CN1CCCCCC1,25.3%
20,Cc1cc(N2CCCC(c3nccnc3N(C)C)C2)ncn1 (stereo unspecified),5.25%
21,CC(NC(=O)c1cc(-c2cccc(Cl)c2)no1)C(=O)N(C)C (stereo unspecified),-21.6%
22,CN(CC(=O)N1CCOC(CCc2ccccc2)C1)Cc1ccccn1 (stereo unspecified),54.2%

row,Compound,INHIBITION
1,CC(C(=O)Nc1ccc(N2CCCCC2)nc1)n1cncn1 (stereo unspecified),28.8%
2,COCC1CN(Cc2ccncc2)Cc2nn(C)cc21 (stereo unspecified),-5.05%
3,N#Cc1ccc(N2CCN(c3ccc4nncn4n3)CC2)nc1,-23.4%
4,CN(Cc1noc(C2CC2)n1)C1CCN(CCS(C)(=O)=O)C1 (stereo unspecified),-24.2%
5,CN1CCCCC1Cc1nc2c(cc1C(N)=O)CCC2 (stereo unspecified),-107%
6,CCn1nc(C)c(CN(CCCN(C)C)Cc2ccccn2)c1C,-37.4%
7,Cc1ccc(C(=O)N2C[C@H]3CCC[C@@]3(COCC3CCOCC3)C2)o1,62.5%
8,Cc1cc(C)n(Cc2cc(C(=O)N3CCCC3c3ccccn3)n[nH]2)n1 (stereo unspecified),39.7%
9,CCOc1ccccc1C(CC(=O)Nc1ccccn1)NC(C)=O (stereo unspecified),-10.45%
10,COc1ccccc1C1CNC(=O)c2nc(-c3ncc[nH]3)[nH]c2C1 (stereo unspecified),1.81%
11,OCC1CCCN1c1cc(NCc2cccnc2)ncn1 (stereo unspecified),-7.35%
12,CC(=O)N1[C@H](Cn2cncn2)C[C@@H]2CN(Cc3cccnc3)CC[C@@H]21,35.4%
13,COc1cccc(NC(=O)NC2(c3noc(CN(C)C)n3)CCCC2)c1,16.2%
14,O=C(Cc1cccc(F)c1)NCCNS(=O)(=O)C1CCCC1,25.3%
15,CN(C)S(=O)(=O)N1CCC(C)(c2ncc(C(N)=O)s2)CC1,-7.66%
16,COc1ccc(Cl)cc1CCNC(=O)NCc1ccncc1,-23.5%
17,CNc1nc(CNC(=O)Nc2cccc(OC)c2)cs1,23.5%
18,Cc1cccc(C(=O)N2CCN(CCC(C)C)CC2)n1,50.3%
